Test results from the supplement of paper PMC12350171.
Structures can show the parent of a compound that is named as a salt. Values without a mark were called inactive.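 The calls were made as follows: active = AUC significantly below DMSO controls by Student t-fit with adjusted P under 0.01; inactive = not significantly reduced.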

test system: Haemophilus parainfluenzae; assay: growth AUC normalised to DMSO control (fraction of control); higher = less growth inhibition, active = hit call of the paper; conditions: 20 µM
In short: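 Three biological replicates were carried out, with OD578 read hourly for 24 h. Before inoculation at a starting OD578 of 0.01, pathogens were passaged anaerobically twice; plates were pre-reduced mGAM containing 20 μM compound and 1% DMSO, sealed with breathable membranes, and the Haemophilus parainfluenzae medium carried added hemin and NAD. Area under each growth curve was calculated by the trapezoidal rule up to the exponential-to-stationary transition and normalised to DMSO controls on the same plate.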

Row | SMILES | growth AUC normalised to DMSO control
1 | CO[C@H]1/C=C/O[C@@]2(C)Oc3c(C)c(O)c4c(O)c(c(/C=N/N5CCN(C6CCCC6)CC5)c(O)c4c3C2=O)NC(=O)/C(C)=C\C=C\[C@H](C)[C@H](O)[C@@H](C)[C@@H](O)[C@@H](C)[C@H](OC(C)=O)[C@@H]1C [Rifapentine] | 0.0302 (active)
2 | Oc1ncnc2[nH]ncc12 [Allopurinol] | 1.01
3 | COc1ccc(CC(C)NCC(O)c2ccc(O)c(NC=O)c2)cc1 (stereo unspecified) [Formoterol fumarate] | 1.09
4 | O=C(NCCN1CCOCC1)c1ccc(Cl)cc1 [Moclobemide] | 0.971
5 | N[C@@H](C(=O)N[C@@H]1C(=O)N2C(C(=O)O)=C(Cl)CS[C@H]12)c1ccccc1 [Cefaclor hydrate] | 0.97
6 | N=c1nc(N2CCCCC2)cc(N)n1O [Minoxidil] | 1.03
7 | COC(c1ccccc1)(c1ccccc1)[C@H](Oc1nc(C)cc(C)n1)C(=O)O [Ambrisentan] | 1.05
8 | CC1=C(CC(=O)O)c2cc(F)ccc2/C1=C\c1ccc([S+](C)[O-])cc1 (stereo unspecified) [Sulindac] | 0.942
9 | Cc1oncc1C(=O)Nc1ccc(C(F)(F)F)cc1 [Leflunomide] | 0.978
10 | CC1(C)S[C@@H]2[C@H](NC(=O)Cc3ccccc3)C(=O)N2[C@H]1C(=O)O [Benzylpenicillin sodium] | 0.0512 (active)
11 | CC(=O)Oc1ccc(C(c2ccc(OC(C)=O)cc2)c2ccccn2)cc1 [Bisacodyl] | 1.03
12 | COc1ccc(C(=O)NCc2ccc(OCCN(C)C)cc2)cc1OC [Itopride] | 0.993
13 | CC1CCc2c(N3CCC(O)CC3)c(F)cc3c(=O)c(C(=O)O)cn1c23 (stereo unspecified) [Nadifloxacin] | 0.0309 (active)
14 | CO/N=C(\C(=O)N[C@@H]1C(=O)N2C(C(=O)O)=C(C[N+]3(C)CCCC3)CS[C@H]12)c1csc(N)n1 [Cefepime hydrochloride] | 0.0407 (active)
15 | NNC(=O)c1ccncc1 [Isoniazid] | 1.09
16 | CN(C)[C@@H]1C(=O)C(C(=O)NCNCCCC[C@H](N)C(=O)O)=C(O)[C@@]2(O)C(=O)C3=C(O)c4c(O)cccc4[C@@](C)(O)[C@H]3C[C@@H]12 [Lymecycline] | 0.935

Row | SMILES | growth AUC normalised to DMSO control
17 | CC(C(=O)O)c1ccc(C(=O)c2ccccc2)s1 (stereo unspecified) [Tiaprofenic acid] | 1
18 | CCC1(C)CC(=O)NC1=O (stereo unspecified) [Ethosuximide] | 1.06
19 | CC(C)(C)NCC(O)COc1cccc2c1CCC(=O)N2 (stereo unspecified) [Carteolol hydrochloride] | 0.985
20 | CCn1cc(C(=O)O)c(=O)c2cc(F)c(N3CCNC(C)C3)c(F)c21 (stereo unspecified) [Lomefloxacin hydrochloride] | 0.04 (active)
21 | Oc1c(I)cc(Cl)c2cccnc12 [Clioquinol] | 1.03
22 | CC(C)(C(=O)c1cccnc1)c1cccnc1 [Metyrapone] | 0.991
23 | Cc1c(NC(=O)c2cccnc2)c(=O)n(-c2ccccc2)n1C [Nifenazone] | 1.01
24 | CC[C@H]1OC(=O)[C@H](C)[C@@H](O[C@H]2C[C@@](C)(OC)[C@@H](O)[C@H](C)O2)[C@H](C)[C@@H](O[C@@H]2O[C@H](C)C[C@H](N(C)C)[C@H]2O)[C@](C)(O)C[C@@H](C)/C(=N\OCOCCOC)[C@H](C)[C@@H](O)[C@]1(C)O [Roxithromycin] | 0.1 (active)
25 | CCc1nc(N)nc(N)c1-c1ccc(Cl)cc1 [Pyrimethamine] | 0.201 (active)
26 | Cc1cccc(C)c1NC(=O)C(C)N (stereo unspecified) [Tocainide hydrochloride] | 0.99
27 | Clc1ccc(C(Cn2ccnc2)OCc2ccsc2Cl)c(Cl)c1 (stereo unspecified) [Tioconazole] | 0.934
28 | CC(=O)OCC(=O)[C@@]12N=C(C)O[C@@H]1C[C@H]1[C@@H]3CCC4=CC(=O)C=C[C@]4(C)[C@H]3[C@@H](O)C[C@@]12C [Deflazacort] | 1.02
29 | Cc1c(N(C)C)c(=O)n(-c2ccccc2)n1C [Amidopyrine] | 1.01
30 | COc1cc(-c2ccc(=O)[nH]n2)ccc1OC(F)F [Zardaverine] | 1.02
31 | C=C[C@H]1CN2CC[C@H]1C[C@@H]2[C@@H](O)c1ccnc2ccc(OC)cc12 [Quinidine hydrochloride monohydrate] | 1.01
